Results: PubChem BioAssay AID488890 (Southern Research Specialized Biocontainment Screening …, 2010)
About 1,300 (0.41%) of roughly 320,000 compounds were called active. Not shown: some 3% with an inconclusive outcome. How the calls were made is not given here. Only a sample is shown. Measured potencies and affinities stand elsewhere.

Assay: growth inhibition of non-replicating M. tuberculosis (AID 488890);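 further: plate controls were DMSO cells for no effect and high antibiotic wells for full effect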
Conditions: Mycobacterium tuberculosis non-replicating, at 25 µM, stronger effect = higher value

Compound | inhibition
COc1cc2[nH]c(=O)n(CCC(=O)NCCC(C)C)c(=O)c2cc1OC | -11%
O=C(NCCC1CCCCN1S(=O)(=O)c1cccs1)C(=O)NCc1ccccc1 (centres undefined) | 10.3%
CC1(C)CC(=O)C=C(/C=C/c2ccccc2)C1 | -7.3%
COc1ccc(CN(C)C(=O)c2ccc(NS(=O)(=O)c3ccc4[nH]c(=O)[nH]c4c3)cc2)c(OC)c1OC | 35.7%
O=C(N/N=C/C(Br)=C/c1ccccc1)c1ccccc1F | 49.9%
O=C(c1cc(S(=O)(=O)N2CCC3(CC2)OCCO3)ccc1F)N1CCC2(CC1)OCCO2 | -5.64%
CCOCC(=O)OCC(=O)NC12CC3CC(CC(C3)C1)C2 | -7.93%
CCOC(=O)N1CCN(C(=O)NC23CC4CC(CC(C4)C2)C3)CC1 | -9.51%
CCCN1CCN(S(=O)(=O)c2ccc(-n3cnnn3)cc2)CC1 | 0.97%
COc1ccc(CCNC(=O)C2CCCN(S(=O)(=O)N3CCCCCC3)C2)cc1OC (centres undefined) | 14.5%
CCOc1ccc(/C=C/C(=O)N(CC)CC(=O)Nc2ccc3c(c2)OCCO3)cc1OC | 13.6%
COc1ccc(N2CCN(Cc3nc4cc(Cl)ccc4c(=O)[nH]3)CC2)cc1 | 0.72%
CCCn1nnnc1NCc1ccc(N(C)C)cc1 | 2.84%
CCCn1nnnc1NCc1ccc(OC)cc1 | 37%
CCCn1nnnc1NCc1ccc(F)cc1 | 24.5%
CC(C)c1ccc(CNc2nnnn2C)cc1 | 44.6%
CN(Cc1ccccc1)C(=O)COC(=O)C1CCN(S(=O)(=O)c2ccc(Cl)c(C(F)(F)F)c2)CC1 | -14.1%
CC1CCN(C(=O)C2CCC(CNc3c(N4CCCCC4)c(=O)c3=O)CC2)CC1 (centres undefined) | 15.8%
O=Cc1cn(-c2ccccc2)nc1-c1ccc(F)cc1 | 1.85%
OCc1cn(-c2ccccc2)nc1-c1ccc(-c2nn(-c3ccccc3)cc2CO)cc1 | -3.64%
Cc1ccc(-n2cc(CNCCN3CCOC3=O)c(-c3ccc(F)cc3)n2)cc1 | 26.6%
COc1ccc(-c2nn(-c3ccccc3F)cc2CNCCn2nc(C)cc2C)cc1 | 52.6%
O=C(c1ccc2oc(Cc3ccc(Cl)cc3)nc2c1)N1CC[C@H](O)C1 | -2.21%
CC#CCN(Cc1ccco1)C(=O)c1ccc(OC2CCN(Cc3ccccn3)CC2)cc1 | 10.1%
COc1ccc(/C=C(/C#N)C(=O)Nc2cccnc2)cc1OC | -2.65%

Compound | inhibition
C#CCOCCOCCOCCNc1nc(N2CCN(C(=O)C([C@@H](C)CC)n3cc(C(N)CC(C)C)nn3)CC2)nc(N2CCN(C(=O)[C@H](CCC(=O)O)n3cc(C(N)CC(C)C)nn3)CC2)n1 (some centres undefined) | -10.1%
Cc1ccccc1N=C(NO)c1nonc1N | -6.6%
O=C(O)c1ccc(Cl)c(S(=O)(=O)Nc2cccc(C(=O)Nc3cccc(C(F)(F)F)c3)c2)c1 | 26.6%
COc1cc(C=Nc2c(C)cc(C)cc2C)ccc1OC(C)=O | -9.04%
COc1cc(SC)ccc1C(=O)Nc1cccc(S(=O)(=O)NC2=NCCC2)c1 | 24.7%
O=c1c2cc(F)ccc2sn1-c1ccccc1 | 20.9%
Cc1ccc(C)c(-n2sc3ccc(F)cc3c2=O)c1 | -21.9%
Cc1ccc(S(=O)(=O)N2CCC(=O)N(C(CO)C(C)C)CC2)cc1 (centres undefined) | -0.84%
Cc1ccc(C(=O)c2ccc(C(F)(F)F)cc2)cc1 | 23.7%
CC(O)C(=O)N/N=C/c1ccccc1C(=O)O (centres undefined) | -1.19%
COc1ccc2[nH]c3c(Cl)ncnc3c2c1 | 66.1%
COc1ccc2c(c1)[nH]c1c(C)nccc12 | 0.33%
COc1ccc(NC(=O)C2CCCN(C(=O)c3ccc(Cl)cc3)C2)cc1Cl (centres undefined) | 5.35%
CCOc1ccc(CNC(=O)Cn2ccc3cc(S(=O)(=O)N4CCCC4)ccc32)cc1 | 9.09%
CC(NC(=O)Cc1ccsc1)c1ccc(F)cc1 (centres undefined) | 3.93%
COc1ccc(Br)c(C(=O)N2CCN(S(=O)(=O)/C=C/c3ccccc3)CC2)c1 | 17.6%
CCc1ccc(N2CC(C(=O)Nc3ccc(S(=O)(=O)NCC4CCCO4)cc3)CC2=O)cc1 (centres undefined) | -5.44%
O=Cc1cn(-c2ccccc2)nc1-c1ccccc1 | -1.35%
S=c1[nH]nc(-c2cccs2)n1/N=C/c1cn(-c2ccccc2)nc1-c1cccs1 | -1.62%
NC(=O)N/N=C/c1cn(-c2ccccc2)nc1-c1cccs1 | 8.14%
O=C(N/N=C/c1cn(-c2ccccc2)nc1-c1cccs1)c1ccccc1F | 3.19%
Cc1nc2ccccc2c(=O)n1/N=C/c1cn(-c2ccccc2)nc1-c1cccs1 | 3.43%
CC1(C)CC(=O)C(=Cc2cn(-c3ccccc3)nc2-c2ccccc2)C(=O)C1 | 44.3%
Cc1ccc(/C=C2\SC(=S)N(CCC(=O)Nc3cccnc3)C2=O)cc1 | 2.99%
Cc1ccc(CN2CC(C(=O)N3CCN(c4ccccc4O)CC3)CC2=O)cc1 (centres undefined) | 5.09%

Compound | inhibition
COc1ccc2cc3cc(C(=O)N4CCN(c5ccccn5)CC4)oc3nc2c1 | 15.3%
CCOc1cc(/C=C/C(=O)N(CC)CC(=O)NCc2cccs2)cc(Cl)c1OC | 11.9%
COc1ccccc1Cn1nnc2c(=O)[nH]c(C3CCN(C(=O)c4ccccc4Cl)CC3)nc21 | 33.2%
CC(=O)Nc1ccc(-c2csc(NC(=O)CCNC(=O)c3ccco3)n2)cc1 | 1.09%
O=C(COC(=O)CCS(=O)(=O)c1ccc(Cl)cc1)NCCc1ccc(Cl)cc1Cl | 21.4%
COC(=O)c1cc(Br)c(=O)n(Cc2ccc(C(=O)O)cc2)c1 | -0.84%
COC(=O)c1ccc(Cn2cc(C(F)(F)F)ccc2=O)cc1 | 69.9%
C[C@H](CO)N1C[C@H](C)[C@@H](CN(C)C(=O)NC2CCCCC2)Oc2c(NC(=O)Cc3ccccc3)cccc2C1=O | 17.9%
CN(CC(=O)Nc1ccc(F)c(F)c1)S(=O)(=O)c1cccs1 | 2.99%
CCN(C[C@H]1N[C@@](C)(C(=O)OC)[C@H]2C(=O)N(C)C(=O)[C@@H]12)S(=O)(=O)c1ccc(OC)cc1 | 9.25%
COC(=O)COc1ccccc1/C=C1/NC(=O)NC1=O | 5%
COC(=O)COc1ccccc1C(N)=O | 2.19%
COC(=O)COc1cc(Cl)c(C=O)cc1OC | 65.7%
CCC(CC)NC(=O)COc1ccc(OC)cc1C=O | -3.52%
COc1cccc(OC)c1C(=O)Nc1ccccc1C(=O)N1CCCCCC1 | 1.4%
NC(=O)CCN(C(=O)c1cccc(S(=O)(=O)N2CCc3ccccc32)c1)c1ccccc1 | 24.7%
O=C(COc1ccccc1)Nc1ccncc1 | 49.4%
CCOc1ccc(S(=O)(=O)N(C)c2ccc(OCC(=O)Nc3nccs3)cc2)cc1 | 20.7%
COc1ccc(OCC(=O)Nc2ccncc2)cc1 | 67%
O=C(COc1ccccc1)Nc1nccs1 | 50.5%
COc1cccc(OCC(=O)NNC(=O)c2cccs2)c1 | 88.2%
CCOc1ccc(CC(=O)Nc2nccs2)cc1 | 3.37%
C/C(=N\NC(=O)COc1ccc2ccccc2c1)c1cccs1 | 1.6%
O=C(COc1ccc2ccc(=O)oc2c1)Nc1nccs1 | 9.82%
